Source: PubChem (Johns Hopkins Ion Channel Center)
The list is not random: actives were taken first. Their share in the collection is about 1.6%.
KCNQ2 inh – rat KCNQ2 potassium channel inhibitors, primary screen, cell-based, CHO-K1, FluxOR thallium flux, B-score; Potassium voltage-gated channel subfamily KQT member 2 (Rattus norvegicus), O88943; 310,000 tested, 1.1% active; B-score at 10 µM; 20 min; hits give low values;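 active = fluorescence ratio B-score at most minus 3 library SDs, with starting brightness B-score within 2 library SDs, cut at about -5.5 in these data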
Target sequence (O88943 whole entry, looked up): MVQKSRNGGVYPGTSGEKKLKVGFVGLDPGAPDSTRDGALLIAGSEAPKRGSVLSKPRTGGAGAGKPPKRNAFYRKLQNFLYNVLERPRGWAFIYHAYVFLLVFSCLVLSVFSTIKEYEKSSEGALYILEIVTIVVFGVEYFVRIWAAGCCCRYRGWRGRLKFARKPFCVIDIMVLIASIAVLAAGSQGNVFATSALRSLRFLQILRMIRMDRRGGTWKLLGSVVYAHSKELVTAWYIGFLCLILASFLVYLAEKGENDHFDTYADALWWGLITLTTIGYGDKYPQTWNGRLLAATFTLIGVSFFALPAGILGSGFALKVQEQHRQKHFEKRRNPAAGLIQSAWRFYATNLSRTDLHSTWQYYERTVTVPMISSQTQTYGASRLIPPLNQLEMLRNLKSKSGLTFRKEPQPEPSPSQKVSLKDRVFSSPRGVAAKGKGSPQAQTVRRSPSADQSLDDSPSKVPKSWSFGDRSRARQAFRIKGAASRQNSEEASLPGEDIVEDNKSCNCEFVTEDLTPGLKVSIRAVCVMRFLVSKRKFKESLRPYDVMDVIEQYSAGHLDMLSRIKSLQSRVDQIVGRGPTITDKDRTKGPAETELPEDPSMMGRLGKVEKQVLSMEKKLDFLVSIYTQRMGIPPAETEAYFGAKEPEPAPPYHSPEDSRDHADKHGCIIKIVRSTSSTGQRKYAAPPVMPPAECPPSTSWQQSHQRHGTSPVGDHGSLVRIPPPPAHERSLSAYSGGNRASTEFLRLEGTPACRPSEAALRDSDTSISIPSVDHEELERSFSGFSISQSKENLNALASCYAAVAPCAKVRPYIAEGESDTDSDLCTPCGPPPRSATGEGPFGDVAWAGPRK
KCNQ2 pot – potentiators of rat KCNQ2 potassium channel; 310,000 tested, 0.54% active; Potassium voltage-gated channel subfamily KQT member 2 (Rattus norvegicus), O88943; CHO-K1 KCNQ2, FluxOR thallium flux fluorescence; hits give high values; B-score at 10 µM;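 active = fluorescence ratio B-score at least 3 SD of library B-scores, with initial fluorescence B-score within 3 of them, cut at about 5.3 in these data; same plate scores as AID 2156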;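 also: B-score of peak minus minimum over baseline fluorescence ratio after K+ and Tl+ stimulus; positive B-score means potentiation of KCNQ2 with more thallium influx and brighter signal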
Numbers without * were called inactive; i = inactive; · = no result shown.

SMILES | KCNQ2 inh | KCNQ2 pot
NC(=O)C1CCN(C(=O)C(=O)c2cn(CC(=O)N3CCCCCC3)c3ccccc23)CC1 | i | ·
C=CCn1c(SCC(N)=O)nnc1-c1cccc(Br)c1 | i | 0.43
CC(C)c1ccc(-c2cc(C(=O)N3CCOCC3)c3cc(Br)ccc3n2)cc1 | -6* | -6
Cc1ccc(C(=O)O/N=C2\CC3CCC2(C)C3(C)C)cc1 (centres undefined) | i | ·
CCc1ccc(CNC(=O)C2CCCN(c3nn4c(=O)cc(C)nc4s3)C2)cc1 (centres undefined) | i | 0.75
CCc1ccc(-c2cc(C)no2)cc1S(=O)(=O)N1CCC(C)CC1 | i | ·
O=C(O)c1ccccc1NS(=O)(=O)c1cccc(-n2sc3ccccc3c2=O)c1 | i | 13*
O=C(Nc1ccc(Cl)cc1)N(C1=NCCC1)c1ccc(OC(F)F)cc1 | -5.7* | -5.7
COc1cc(CNCc2ccccc2)cc(Cl)c1OC | i | 0.24
CCCC/C=C/C(NC(=O)CCc1ccccc1)c1ccccc1 (centres undefined) | i | ·
CCCCCCNc1nc(NCc2ccco2)nc(OCC)n1 | -6.1* | -6.1
CC(C)(C)OC(=O)N1CCC(CC2CC(c3cccc(Br)c3)=NO2)(C(=O)NCC2CCCCC2)CC1 (centres undefined) | -8.1* | -8.1
Cc1ccc(Cn2ncc3c(N4CCN(Cc5ccc(Cl)cc5)CC4)ncnc32)cc1 | i | ·
COc1cc(/C=N/NC(=O)c2ccncc2)ccc1OC(=O)c1cc(OC)c(OC)c(OC)c1 | i | ·
COc1ccccc1CNC(=O)COC(=O)c1n[nH]c2ccccc12 | -5.9* | -5.9
CCN(CC1COc2ccccc2O1)C(=O)c1ccc(Cl)c(S(=O)(=O)N2CC(C)OC(C)C2)c1 (centres undefined) | i | ·
COc1ccc(C=C(c2nc3ccccc3s2)c2nc3ccccc3s2)cc1O | i | ·
CC(C)Cc1nc2n[nH]c(N)c2c2c1CCCC2 | i | 2.6
O=C(Nc1ccc2c(c1)OCO2)C1CCN(Cc2cnn(-c3ccccc3)c2-n2cccc2)CC1 | i | ·
COc1ccc(C(=O)NNc2ccccc2)cc1 | i | ·
Cc1ccc(NC(=O)NCC2CCN(Cc3cccc(Cl)c3)CC2)c(Cl)c1 | i | 6.5*
O=C(Nc1ccc(C(=O)N2CCOCC2)cc1)c1cc(-c2cccnc2)nc2ccc(Cl)cc12 | i | 0.35
Cc1cc(Oc2ccc(C)c(Cl)c2)nc(SCC(=O)c2ccccc2)n1 | i | 7*
O=C(CCC(=O)N1CCCCC1)Nc1ccc(Cl)c(Cl)c1 | i | ·
Cc1ccc(-c2nc(SCC(=O)Nc3cc(C)on3)c3c(=O)n(C)c(=O)n(C)c3n2)cc1 | i | 1.1
SMILES | KCNQ2 inh | KCNQ2 pot
O=c1c2ccccc2nc(SCc2cccc(F)c2)n1Cc1ccco1 | -6.2* | -6.2
Clc1ccc(CN(CC2CCCO2)C(c2cccs2)c2nnnn2C2CCCC2)cc1 (centres undefined) | i | ·
COc1ccc(CCNC(=O)CN(Cc2ccc(Cl)cc2)S(C)(=O)=O)cc1 | i | ·
O=C(NNC(=S)NCc1ccccc1)c1ccc(Br)cc1 | i | ·
CCN(CC)CCOc1ccc(/C(=C(\Cl)c2ccccc2)c2ccccc2)cc1 | -7.6* | -7.6
CCCN(CCC)CCCNC(=O)C1CCC(CNS(=O)(=O)c2cccc3nsnc23)CC1 (centres undefined) | i | 0.38
Cc1c(C(C)NC(=O)c2cc(COc3cccc4cnccc34)on2)cnn1C (centres undefined) | i | ·
COc1cc(NS(=O)(=O)c2ccc(NC(=S)NC(=O)CC(C)C)cc2)nc(OC)n1 | i | 0.64
O=C(CCN1CCc2ccccc2CC1)c1ccc2c(c1)OCCO2 | -5.8* | -5.8
c1ccc(OCCOCCN2CCc3ccccc3C2)cc1 | i | 0.27
COc1cc(CCN2C(=O)c3cccc4cccc(c34)C2=O)c(S(=O)(=O)N2CCC(C)CC2)cc1OC | -6.7* | -6.7
CCC(C)N(C(=O)COC(=O)c1cc([N+](=O)[O-])ccc1N)C1CCS(=O)(=O)C1 (centres undefined) | i | ·
O=C(O)c1cc(-c2ccc(Cl)c(Cl)c2)n(-c2ccc(F)cc2)n1 | i | 0.45
CCC(=O)N(CCC1(c2ccccc2OC)CCOC(C(C)C)C1)Cc1ccco1 (centres undefined) | -5.8* | -5.8
COc1cccc(C2C(=O)N(C3CCCCC3)CC(=O)N2Cc2ccc(F)cc2)c1 (centres undefined) | -7* | -7
O=C(c1ccccc1)N1CCN(c2ccc(Cl)cc2)CC1 | i | ·
CC(C)(C)NC(=O)c1cc(-c2ccc3c(c2)OCO3)nc2ccccc12 | -5.6* | -5.6
O=C(c1cccc(-c2nnc(-c3ccccc3)o2)c1)N1CCCCCC1 | -5.8* | -5.8
Cc1ccccc1C(=O)N1CCC(C(=O)Nc2nc3ccc(F)cc3s2)CC1 | i | ·
O=C(COC(=O)CCc1c[nH]c2ccccc12)NCc1ccccc1 | i | ·
COC(=O)Cn1c(=O)c2c(nc(Br)n2Cc2ccccc2Cl)n(C)c1=O | -5.8* | -5.8
COc1ccc(S(=O)(=O)Nc2noc3ccccc23)cc1 | i | 0.99
[O-]/C(=C(\C(=S)Nc1ccc(SC(F)F)cc1)[n+]1cccc(CO)c1)c1ccc(Cl)s1 | i | ·
COc1ccc(S(=O)(=O)N2CCCC2)cc1C(C)C | -6.9* | -6.9
CN(C)/C=C(\C#N)S(=O)(=O)c1ccc(Cl)cc1 | -6.8* | -6.8
SMILES | KCNQ2 inh | KCNQ2 pot
CC(=O)c1c(N2CCCC2)[nH]c(-c2ccccc2)nc1=S | i | 1.9
COc1ccc(CNC(=S)Nc2ccccc2Cl)cc1 | i | 0.11
CC(=O)n1c(-c2ccccc2)c(CO)c2ccccc21 | i | 0.08
CCC(=O)NC(=S)Nc1ccc(N2CCN(C(=O)c3ccc(Cl)cc3)CC2)cc1 | i | 0.3
c1ccc(Cn2nnnc2CN2CCN(c3ncccn3)CC2)cc1 | i | 0.01
O=C(COC(=O)C1CCC1)NCc1ccccc1 | i | 0.08
COc1cc(CNCCc2c[nH]c3ccccc23)ccc1OCc1ccc(F)cc1 | -7.2* | -7.2
OCCC1CCCCN1CC(O)COCc1ccc(Cl)cc1 (centres undefined) | i | 1.8
CN(C)c1nc(SCC(=O)Nc2ccccc2)nc(N2CCOCC2)n1 | i | 6.4*
C=CCNC(=S)NC(CC(=O)OC)c1ccc2c(c1)OCO2 (centres undefined) | i | ·
COc1ccccc1N1CCN(C(=O)c2ccc(C(C)(C)C)cc2)CC1 | i | ·
CCCOc1ccc(-c2nc(N3CCN(C)CC3)c3ccccc3n2)cc1 | -6.7* | -6.7
Cn1cccc1CC(=O)NNC(=S)NC(=O)c1ccc(F)cc1 | i | ·
N#CC1=C(N)NC(SCC(=O)c2ccc(Br)cc2)=C(C#N)C12CCCCC2 | -6.6* | -6.6
O=S(=O)(c1cccc(C(F)(F)F)c1)N1CCC(c2cc(-c3cccc4ccccc34)n[nH]2)CC1 | -6.1* | -6.1
